The source of these data is PubChem BioAssay.

The source made the active and inactive calls.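 How the source made its calls, unless noted: active means visual image review flags a hit and inhibition of aggregation exceeds 20%; inconclusive means visual hit but inhibition at or below 20%; inactive means no hit on visual image review.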

A short description of experiment [1]: inhibitors of TNFa-induced NFkB p65 translocation, primary screen, imaging, HUVEC, MLSMR starter and 10KST1 sets (AID 438;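 active means inhibition above 20% together with a positive visual image hit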;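 further: compound added about 3h40 before a 20 min TNFalpha stimulation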;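 on inhibition: signal is the nuclear over cytoplasmic p65 intensity ratio per well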). To be noted: HUVEC TNFa-induced p65 nuclear translocation; cell count: measured here: nuclei count (cytotoxicity indicator), at 2.08 µM; inhibition: at 2 µM, stronger effect = higher value, 0% TNFa-plus-vehicle, 100% no-TNFa wells.
Experiment [2] can be described thus: reduction of polyQ htt aggregates in cells – imaging, exon1htt(103Q)mCFP cells, high-content imaging, primary screen (AID 483).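 Further: compound exposure lasted 3 days before fixation.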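 On nuclei count: percent of the per-plate median nuclei count of sample wells.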 To be noted: exon1htt(103Q)mCFP cell line, aggregate imaging, at 2 µM; inhibition of aggregation: stronger effect = higher value; nuclei count: measured here: cell count, toxicity.
Experiment [3] in a line: endothelial E-selectin expression blockers – imaging, HUVEC, immunofluorescence, MLSMR starter and 10KST1 sets, primary screen (AID 487;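 active means visually confirmed hit in the image check and inhibition above 20%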;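 on inhibition: signal is fraction of cell area covered by stained E-selectin grains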;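 on nuclei count: 100% = median nuclei count of all wells on the same plate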). To be noted: HUVEC TNFalpha-induced E-selectin immunofluorescence imaging, at 2 µM; inhibition: stronger effect = higher value; nuclei count: measured here: cell number, toxicity.
For experiment [4], the target named is Voltage-gated potassium channel subunit beta-2 (Rattus norvegicus) (UniProt P62483). The experiment in a line: inhibitors of rat Kvbeta2 reductase activity – biochemical, NADPH fluorescence, primary screen (AID 622;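 active means fluorescence slope higher than the sample average by over 3 SD, cut at about -0.22 in these data, passing the limit was not always enough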;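 further: slope of raw intensity against log time taken from 70 to 1610 s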). To be noted: recombinant KvBeta, 4-cyanobenzaldehyde reduction, at 10 µM, stronger effect = higher value.
Chain of Voltage-gated potassium channel subunit beta-2 (Rattus norvegicus) (P62483 whole entry, looked up): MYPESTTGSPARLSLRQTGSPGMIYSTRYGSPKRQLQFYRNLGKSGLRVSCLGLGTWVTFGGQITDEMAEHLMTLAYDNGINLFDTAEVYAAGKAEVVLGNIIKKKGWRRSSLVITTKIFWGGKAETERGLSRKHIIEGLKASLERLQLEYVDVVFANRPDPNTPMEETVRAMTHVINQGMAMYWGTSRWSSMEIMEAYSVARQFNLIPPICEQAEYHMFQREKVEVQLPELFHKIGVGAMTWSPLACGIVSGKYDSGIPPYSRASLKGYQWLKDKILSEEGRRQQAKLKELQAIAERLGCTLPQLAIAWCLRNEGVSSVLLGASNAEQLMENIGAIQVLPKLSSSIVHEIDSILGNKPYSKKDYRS
For experiment [5] the target is unchanged. Kind of experiment: enhancers of rat Kvbeta2 NADPH turnover – biochemical, NADPH fluorescence, primary screen (AID 623;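 active means NADPH fluorescence slope more negative than the mean of all samples by about 3 SD, 99.7% confidence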;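 further: fluorescence intensity change per second fitted from 20 to 320 s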). To be noted: Recombinant KvBeta, NADPH fluorescence decrease slope, 10 min; at 10 µM; stronger effect = lower value.
For experiment [6], the target named is Alpha-2C adrenergic receptor (Homo sapiens) (UniProt P18825). The experiment in a line: compounds altering alpha2C-coupled GIRK flux – cell-based, HEK293 alpha2C/GIRK1/2, thallium flux, primary screen (AID 624;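 active means fluorescence slope after compound addition differing from the mean of all screened samples at 99.7% confidence, in either direction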;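 further: slope of fluorescence ratio to pre-addition baseline per second over 15 to 24 s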). To be noted: thallium flux BTC fluorescence, at 10 µM, actives lie on both sides.
Chain of Alpha-2C adrenergic receptor (Homo sapiens) (P18825 whole entry, looked up): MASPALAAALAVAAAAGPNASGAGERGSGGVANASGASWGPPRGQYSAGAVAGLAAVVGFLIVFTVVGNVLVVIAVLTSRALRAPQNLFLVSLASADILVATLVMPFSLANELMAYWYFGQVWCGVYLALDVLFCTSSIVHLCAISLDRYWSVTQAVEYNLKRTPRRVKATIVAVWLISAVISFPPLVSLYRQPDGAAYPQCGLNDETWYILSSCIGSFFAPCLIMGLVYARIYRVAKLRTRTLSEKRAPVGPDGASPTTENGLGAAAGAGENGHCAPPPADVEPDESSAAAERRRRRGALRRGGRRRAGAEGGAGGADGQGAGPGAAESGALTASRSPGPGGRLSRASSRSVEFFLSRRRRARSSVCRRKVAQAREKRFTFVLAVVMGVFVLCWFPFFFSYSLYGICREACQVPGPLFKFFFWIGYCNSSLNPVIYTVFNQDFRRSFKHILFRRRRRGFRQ
Experiment [7] can be described thus: blockers of RIG-like receptor reporter activation – cell-based, Sendai virus stimulus, luciferase, 10K MLSCN set, TLR/RLR signaling modifier project, primary screen (AID 602276;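 active means inhibition at or above 50% at 10 µM; inactive means inhibition below 50%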;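 further: firefly luciferase from ISG56 promoter only with Renilla not read in this screen; 0% = Sendai virus plus DMSO and 100% = medium plus DMSO without virus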). To be noted: HEK293 RL24 IRF3 luciferase reporter, at 10 µM, stronger effect = higher value.
Experiment [8] in a line: TLR3 IRF3 reporter activation blockers – cell-based, poly I:C stimulus, luciferase, 10K MLSCN set, primary screen (AID 602277;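 active means inhibition of the reporter signal at or above 50%; inactive means inhibition below 50%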). To be noted: HEK293-TLR3 RL24 IRF3 luciferase reporter, at 10 µM, stronger effect = higher value.

In the case of `O=C(Nc1ccc2snnc2c1)N1CCSCC1`, the cell count in experiment [1] was found to be 407. Also, the inhibition in experiment [1] was -3% (inactive); in experiment [3], 12.4% (inactive); in experiment [7], -5.1% (inactive); in experiment [8], 3.28% (inactive). For the same compound, in experiment [2], the inhibition of aggregation is 1.8% (inactive). Besides, the nuclei count is 97.6% in experiment [2] and 106% in experiment [3]. In experiment [4], the fluorescence slope was -0.371 (inactive). The NADPH fluorescence slope in experiment [5] was -1.5e-05 (inactive). Further, the slope in experiment [6] was 0.00608 (inactive).
Take `O=S(=O)(c1ccccc1)c1nc(-c2ccco2)oc1NCCCN1CCOCC1`: the cell count in experiment [1] is 548. Besides, the inhibition was 0% (inactive) in experiment [1], -73.7% (inactive) in experiment [3], 0.535% (inactive) in experiment [7] and 4.26% (inactive) in experiment [8]. Besides, the inhibition of aggregation in experiment [2] is -3% (inactive). In addition, the nuclei count is 88.3% in experiment [2] and 124% in experiment [3]. The fluorescence slope in experiment [4] is -0.502 (inactive). In experiment [5], the NADPH fluorescence slope was 1.1e-05 (inactive). Further, the slope in experiment [6] was 0.0038 (inactive).
Consider `Cc1oc(C(=O)O)cc1CSCc1cc(C(=O)O)c(C)o1`, for which, in experiment [1], the cell count came to 403. Also, the inhibition is -9.3% (inactive) in experiment [1], -15.5% (inactive) in experiment [3], -20.7% (inactive) in experiment [7] and -5.67% (inactive) in experiment [8]. Besides, the inhibition of aggregation in experiment [2] was -21.1% (inactive). Besides, the nuclei count turned out to be 102% in experiment [2] and 118% in experiment [3]. In addition, the fluorescence slope in experiment [4] was -0.508 (inactive). In addition, in experiment [5], the NADPH fluorescence slope was 3.2e-05 (inactive). Moreover, in experiment [6], the slope was 0.00721 (inactive).
For the compound `O=C(c1ccc2nc(N3CCOCC3)sc2c1)N1CCCC1`, the cell count in experiment [1] worked out at 708. The inhibition is -11.2% (inactive) in experiment [1], -70.6% (inactive) in experiment [3], 3.55% (inactive) in experiment [7] and 3.65% (inactive) in experiment [8]. In addition, the inhibition of aggregation in experiment [2] was 6% (inactive). Moreover, the nuclei count in experiment [2] amounted to 62.7%; in experiment [3] it was 116%. Moreover, the fluorescence slope in experiment [4] is -0.564 (inactive). For the same compound, the NADPH fluorescence slope in experiment [5] was -2.7e-05 (inactive). Moreover, the slope in experiment [6] is 0.00689 (inactive).
Take `CCOc1ccccc1N(CC(=O)NC1CCCC1)C(=O)CCCC(=O)Nc1ccccn1`: in experiment [1], the cell count worked out at 369. For the same compound, the inhibition was 5.3% (inactive) in experiment [1], -20% (inactive) in experiment [3], 5.25% (inactive) in experiment [7] and 19.7% (inactive) in experiment [8]. For the same compound, the inhibition of aggregation in experiment [2] was 24.9% (inactive). Moreover, the figures for the nuclei count in experiment [2] and in experiment [3] were 102% and 122%, respectively. In addition, the fluorescence slope in experiment [4] is -0.63 (inactive). For the same compound, the NADPH fluorescence slope in experiment [5] is -2.4e-05 (inactive). The slope in experiment [6] was 0.00589 (inactive).
Consider `O=C1c2ccccc2C(Nc2ccc3c(c2)OCCO3)N1Cc1ccc2c(c1)OCO2` (centres undefined), for which, in experiment [1], the cell count is 597. The inhibition is 3.4% (inactive) in experiment [1], -14.2% (inactive) in experiment [3], 3.99% (inactive) in experiment [7] and 50.1% (active) in experiment [8]. Further, the inhibition of aggregation in experiment [2] is -2.8% (inactive). The nuclei count in experiment [2] was found to be 102%; in experiment [3], 106%. In addition, in experiment [4], the fluorescence slope is -0.553 (inactive). Moreover, in experiment [5], the NADPH fluorescence slope was -5e-05 (inactive). In addition, the slope in experiment [6] was 0.00464 (inactive).
In the case of `COc1ccc(C(c2nnnn2C2CCCC2)N2CCN(C3CCCC3)CC2)cc1OC` (centres undefined), the cell count in experiment [1] was determined as 263. Moreover, the inhibition in experiment [1] was 17.5% (inactive); in experiment [3] it was 2% (inactive); in experiment [7], 12.8% (inactive); in experiment [8], 18.8% (inactive). Besides, in experiment [2], the inhibition of aggregation is 8.8% (inactive). The nuclei count in experiment [2] turned out to be 104%; in experiment [3] it was 88.5%. Further, the fluorescence slope in experiment [4] was -0.512 (inactive). For the same compound, the NADPH fluorescence slope in experiment [5] is -0.000149 (inactive). For the same compound, the slope in experiment [6] is 0.00468 (inactive).
With `CC(C)Oc1ccc(N2CC(C(=O)Nc3ccccc3F)CC2=O)cc1` (centres undefined), the cell count in experiment [1] was found to be 804. Besides, the inhibition is 3.6% (inactive) in experiment [1], -110% (inactive) in experiment [3], 4.3% (inactive) in experiment [7] and 37.6% (inactive) in experiment [8]. For the same compound, in experiment [2], the inhibition of aggregation was -2% (inactive). Further, the figures for the nuclei count in experiment [2] and in experiment [3] were 103% and 128%, respectively. Moreover, the fluorescence slope in experiment [4] is -0.438 (inactive). The NADPH fluorescence slope in experiment [5] is 6.3e-06 (inactive). The slope in experiment [6] is 0.00384 (inactive).
Turning to `COc1cccc(NC(=O)N2CCN(C(=O)C(Cc3ccc(OC)c(OC)c3)NC(C)=O)CC2)c1` (centres undefined), in experiment [1], the cell count amounted to 364. Moreover, the inhibition in experiment [1] was -0.5% (inactive); in experiment [3], -47.6% (inactive); in experiment [7], 12.1% (inactive); in experiment [8] it was 22.8% (inactive). The inhibition of aggregation in experiment [2] was -4% (inactive). In addition, the nuclei count turned out to be 107% in experiment [2] and 99.9% in experiment [3]. Moreover, in experiment [4], the fluorescence slope is -0.355 (inactive). Moreover, in experiment [5], the NADPH fluorescence slope is -3.6e-05 (inactive). In experiment [6], the slope was 0.00701 (inactive).
For the compound `O=C(Nc1ncnc2sc3c(c12)CCC3)c1ccco1`, the cell count in experiment [1] was found to be 289. Also, the inhibition in experiment [1] is -1.6% (inactive); in experiment [3] it was -12.5% (inactive); in experiment [7], -7.87% (inactive); in experiment [8], -0.691% (inactive). Also, in experiment [2], the inhibition of aggregation is 0.8% (inactive). In addition, the nuclei count came to 75.8% in experiment [2] and 118% in experiment [3]. Also, the fluorescence slope in experiment [4] is -0.327 (inactive). In addition, the NADPH fluorescence slope in experiment [5] was -4.2e-05 (inactive). The slope in experiment [6] was 0.00564 (inactive).
With `CCCS(=O)(=O)NCCc1cc2cc(C)c(C)cc2[nH]c1=O`, in experiment [1], the cell count worked out at 321. The inhibition in experiment [1] is -18.8% (inactive); in experiment [3] it was -16.4% (inactive); in experiment [7] it was 4.21% (inactive); in experiment [8], -4.55% (inactive). In experiment [2], the inhibition of aggregation was 4.2% (inactive). Moreover, the nuclei count in experiment [2] is 84.9%; in experiment [3] it was 106%. The fluorescence slope in experiment [4] is -0.587 (inactive). For the same compound, the NADPH fluorescence slope in experiment [5] was -7.5e-05 (inactive). In addition, the slope in experiment [6] is 0.0056 (inactive).
On to `COc1ccc(C(=O)Nc2nc(C)c(C(=O)N(C)C)s2)cc1OC`, for which, in experiment [1], the cell count is 435. The inhibition was 2.8% (inactive) in experiment [1], -16.9% (inactive) in experiment [3], -7.68% (inactive) in experiment [7] and -30.5% (inactive) in experiment [8]. In addition, in experiment [2], the inhibition of aggregation was 5.4% (inactive). Besides, the nuclei count in experiment [2] amounted to 102%; in experiment [3], 91.8%. For the same compound, the fluorescence slope in experiment [4] is -0.461 (inactive). Besides, in experiment [5], the NADPH fluorescence slope is 2.3e-06 (inactive). The slope in experiment [6] was 0.00371 (inactive).
As for `O=C1c2ccccc2CN1CCNS(=O)(=O)c1ccc(Cl)cc1`, in experiment [1], the cell count came to 414. For the same compound, the inhibition is -1% (inactive) in experiment [1], -1.7% (inactive) in experiment [3], 14.1% (inactive) in experiment [7] and 25.9% (inactive) in experiment [8]. In experiment [2], the inhibition of aggregation is -2.3% (inactive). The nuclei count in experiment [2] came out at 101%; in experiment [3] it was 97%. In experiment [4], the fluorescence slope is -0.389 (inactive). The NADPH fluorescence slope in experiment [5] was -7.9e-06 (inactive). Besides, the slope in experiment [6] is 0.00712 (inactive).
Turning to `C=CCn1c(-c2cccs2)nc2nc3ccccc3nc21`, the cell count in experiment [1] was 546. The inhibition was -5.4% (inactive) in experiment [1], -77.5% (inactive) in experiment [3], -3.42% (inactive) in experiment [7] and 2.94% (inactive) in experiment [8]. In experiment [2], the inhibition of aggregation was -7.5% (inactive). For the same compound, the nuclei count in experiment [2] was 90.1%; in experiment [3], 141%. Moreover, in experiment [4], the fluorescence slope is -0.602 (inactive). Also, in experiment [5], the NADPH fluorescence slope was 4.4e-06 (inactive). The slope in experiment [6] is 0.0057 (inactive).
